The values below come from PubChem BioAssay AID1347074 (Center for Chemical Genomics, University of Michigan, 2019).

Hit rate of the full screen: of about 47,000 compounds, about 2,800 (6%) were called active. The entries come from a sample that favours actives as a whole. Values without a mark were called inactive. Rule as the data show it: active = z-score above about 3 (passing the limit was not always enough); inactive = the rest.

Sequence of Endoribonuclease Dicer (Homo sapiens) (Q9UPY3 whole entry, looked up): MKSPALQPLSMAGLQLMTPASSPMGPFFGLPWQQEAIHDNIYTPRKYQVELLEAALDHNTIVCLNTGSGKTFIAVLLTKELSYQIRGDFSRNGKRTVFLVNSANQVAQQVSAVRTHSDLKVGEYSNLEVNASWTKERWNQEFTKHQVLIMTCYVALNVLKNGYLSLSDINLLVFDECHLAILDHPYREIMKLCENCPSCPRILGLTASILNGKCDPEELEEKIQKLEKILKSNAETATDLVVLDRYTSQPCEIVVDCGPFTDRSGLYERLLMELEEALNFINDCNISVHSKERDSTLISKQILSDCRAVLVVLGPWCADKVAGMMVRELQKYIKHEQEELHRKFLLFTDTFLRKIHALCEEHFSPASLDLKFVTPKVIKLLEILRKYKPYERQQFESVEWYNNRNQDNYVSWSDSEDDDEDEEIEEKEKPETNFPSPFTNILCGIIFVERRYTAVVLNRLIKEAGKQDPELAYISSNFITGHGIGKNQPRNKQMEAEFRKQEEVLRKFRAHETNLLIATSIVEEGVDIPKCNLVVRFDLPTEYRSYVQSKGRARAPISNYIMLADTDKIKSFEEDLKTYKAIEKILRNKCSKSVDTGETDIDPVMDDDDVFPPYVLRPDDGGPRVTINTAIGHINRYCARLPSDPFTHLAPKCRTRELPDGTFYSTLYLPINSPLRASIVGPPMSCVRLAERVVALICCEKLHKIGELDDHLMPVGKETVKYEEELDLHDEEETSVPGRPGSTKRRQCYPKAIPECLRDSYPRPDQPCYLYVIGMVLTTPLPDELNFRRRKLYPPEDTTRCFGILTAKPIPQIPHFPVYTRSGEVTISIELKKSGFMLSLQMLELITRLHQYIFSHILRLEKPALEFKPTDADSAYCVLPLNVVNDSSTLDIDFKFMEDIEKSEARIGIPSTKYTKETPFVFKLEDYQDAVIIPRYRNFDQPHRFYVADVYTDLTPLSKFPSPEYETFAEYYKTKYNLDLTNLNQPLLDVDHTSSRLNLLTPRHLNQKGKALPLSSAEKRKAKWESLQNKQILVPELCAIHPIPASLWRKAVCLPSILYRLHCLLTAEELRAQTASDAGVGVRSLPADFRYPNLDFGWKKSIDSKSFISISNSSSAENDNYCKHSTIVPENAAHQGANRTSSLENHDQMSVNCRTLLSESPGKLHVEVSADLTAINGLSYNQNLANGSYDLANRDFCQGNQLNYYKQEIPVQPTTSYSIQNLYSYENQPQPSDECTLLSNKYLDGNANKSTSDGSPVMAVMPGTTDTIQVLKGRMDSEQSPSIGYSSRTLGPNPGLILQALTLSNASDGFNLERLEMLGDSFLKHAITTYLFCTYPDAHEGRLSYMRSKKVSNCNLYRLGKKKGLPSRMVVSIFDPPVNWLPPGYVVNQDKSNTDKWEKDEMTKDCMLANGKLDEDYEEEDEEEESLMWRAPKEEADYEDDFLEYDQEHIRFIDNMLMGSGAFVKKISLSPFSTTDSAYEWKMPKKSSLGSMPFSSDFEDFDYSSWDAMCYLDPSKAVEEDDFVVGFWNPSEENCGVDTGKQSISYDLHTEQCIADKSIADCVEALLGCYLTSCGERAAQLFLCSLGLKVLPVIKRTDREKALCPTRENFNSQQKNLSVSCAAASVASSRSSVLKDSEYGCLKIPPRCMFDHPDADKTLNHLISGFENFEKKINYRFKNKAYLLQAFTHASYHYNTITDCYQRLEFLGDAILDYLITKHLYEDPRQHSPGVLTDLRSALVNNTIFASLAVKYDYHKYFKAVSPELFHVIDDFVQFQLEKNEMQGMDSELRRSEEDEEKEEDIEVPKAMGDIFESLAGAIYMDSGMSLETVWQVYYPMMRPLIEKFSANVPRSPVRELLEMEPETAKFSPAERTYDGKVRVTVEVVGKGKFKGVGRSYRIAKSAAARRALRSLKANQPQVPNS

The assay has as its target Endoribonuclease Dicer (Homo sapiens) (UniProt Q9UPY3). Description: inhibitors of Dicer pre-microRNA processing, primary screen, biochemical, cat-ELCCA, chemiluminescence (AID 1347074).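 Also: plate controls were vehicle for no effect and no enzyme for full effect; higher signal means more uncleaved substrate so more Dicer inhibition.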 To be noted: cat-ELCCA pre-miR-21 Dicer processing, at 25 µM, active compounds read high.
In the case of `Cc1cc(=O)[nH]c(SCc2cn3c(C)cc(C)nc3n2)n1`, the z-score was 2.76.

For `CCSCCOC(=O)C1=C(C)NC2=C(C(=O)CC(c3cccs3)C2)C1c1ccsc1` (configuration not stated), the z-score is 1.85.

In the case of `NC1=NC(c2cc(F)cc(F)c2)n2c(nc3ccccc32)N1` (configuration not stated), the z-score is -1.88. Under `COc1ccc(S(=O)(=O)N2CCCCC2)cc1Br` stands 4.32 (active); under `CCOc1ccc(S(=O)(=O)N2CCSC2c2cccc(Cl)c2)cc1` (configuration not stated), 1.41. In the case of `Cc1cc(C)n(C(=O)COc2ccc3ccccc3c2Br)n1` it was 2.85; in that of `CCC(CC)NC(=O)C1c2ccccc2Oc2ccccc21`, 6.16 (active). Under `Oc1ccccc1-c1nc(/C=C/c2ccc(F)cc2)no1` stands -0.19. As to `COc1cc(OC)cc(-c2nc3n(n2)C(c2ccc(OC)c(OC)c2)C2=C(CC(C)(C)CC2=O)N3)c1` (configuration not stated), the z-score was 0.99. Under `O=c1ccn(C2CCCO2)c(=O)n1Cc1ccccc1F` (configuration not stated) stands 0.96; under `O=c1[nH]c(SCc2ccccc2)nnc1-c1ccccc1`, 0.5. In the case of `COc1ccc(-n2cnc3cc(NCc4ccco4)ccc32)cc1` it was 6.39 (active). In the case of `NNC(=O)Cn1nnc(-c2cccc(Cl)c2Cl)n1` it was 7.9; in that of `C=CCOc1ccc2c(=O)cc(C(=O)OCC)oc2c1`, -0.35. For the compound `CSc1ccc(C2C(C(=O)OCC3CCCO3)=C(C)NC3=C2C(=O)CC(C)(C)C3)cc1` (configuration not stated), the z-score is 0.6. Under `CCOc1ccc(S(=O)(=O)n2ccnc2)c2ccccc12` stands 3.38 (active). In the case of `Fc1ccc(-c2cc3ncc4c(n3n2)-c2cc(F)ccc2OC4)cc1` it was -1.86. In the case of `O=C1C2=C(Nc3ccccc3S(=O)(=O)C2c2ccc(Cl)cc2)c2ccccc21` (configuration not stated), the z-score was 5.21 (active). In the case of `CCOCCOC(=O)C1=C(C)NC2=C(C(=O)CCC2)C1c1ccc(O)c(OCC)c1` (configuration not stated) it was -0.34; in that of `CCc1nc(-c2ccc(-c3ccccc3)nc2OC)no1`, 0.85. For the compound `O=S(=O)(c1ccc(Cl)cc1)N1CCN(c2cc(C(F)(F)F)nc3ccccc23)CC1`, the z-score is -1.11. Regarding `Cc1ccc(C(=O)CC2(O)C(=O)N(CN3CCCCC3)c3ccc(Br)cc32)cc1` (configuration not stated), the z-score was 0.51. Under `COc1cc2c(cc1OC)C(c1ccccc1)=NC(C)(C)C2` stands 0.36. In the case of `O=C(O)CSCC(=O)Nc1ccccc1Sc1ncnc2cc(-c3ccccc3)sc12` it was -0.26.

`COCc1cc(C)nc(Nc2ccc(C)cc2)c1C#N`: the z-score is -0.19. Under `O=C1NNC(c2ccccc2)=N/C1=C\c1ccc(Cl)cc1` stands -3.16; under `O=C1C(=O)N(CCCn2ccnc2)C(c2ccncc2)/C1=C(\O)c1ccc(Cl)cc1` (configuration not stated), 1.19.
